# Source: article PMC7862700, “An all-to-all approach to the identification of sequence-specific readers for epigenetic DNA modifications on cytosine”
# Key:
# Test in all cases: DAPPL (digital affinity profiling via proximity ligation, sequencing); 10 mM Tris-HCl pH 7.5, 50 mM NaCl, 1 mM DTT, 4% glycerol, room temperature, 30 min; GST-TFs on glutathione beads, 16-mer random dsDNA library, 0.1% formaldehyde crosslink after washing; high values mean tight binding
# Conditions in all cases: protein: recombinant; tags: N-terminal GST; dsDNA, one strand shown
# [1] = target: T1, ELK1 (Homo sapiens, UniProt P19419 1-428)
# T1 sequence: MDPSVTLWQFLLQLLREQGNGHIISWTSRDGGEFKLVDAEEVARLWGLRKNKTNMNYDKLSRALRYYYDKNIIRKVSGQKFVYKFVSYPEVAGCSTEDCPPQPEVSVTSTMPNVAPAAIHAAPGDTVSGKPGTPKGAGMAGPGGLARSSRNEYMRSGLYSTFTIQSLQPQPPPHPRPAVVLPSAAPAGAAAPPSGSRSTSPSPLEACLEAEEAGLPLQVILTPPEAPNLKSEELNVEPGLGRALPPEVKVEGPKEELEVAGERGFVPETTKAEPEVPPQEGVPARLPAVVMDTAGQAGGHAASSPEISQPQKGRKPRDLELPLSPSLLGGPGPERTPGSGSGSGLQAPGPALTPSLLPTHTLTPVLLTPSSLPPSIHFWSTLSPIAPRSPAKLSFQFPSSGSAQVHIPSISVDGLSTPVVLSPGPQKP
# Outline: (§1)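 GST fusions of human transcription factors were expressed in yeast and captured with glutathione beads. Once given DNA barcodes and pooled alongside a tag-only sample, they were incubated for 30 min at room temperature with 200 nmole of a random double-stranded 16-mer DNA library in Tris/NaCl/DTT/glycerol buffer, then washed, crosslinked (0.1% formaldehyde), proximity-ligated, PCR-amplified and sequenced on an Illumina NextSeq500. The binding signal of each hexamer is its read frequency for a factor divided by its frequency for the tag-only sample.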
# [2] = target: T2, ERG (Homo sapiens, UniProt P11308 1-479)
# T2 sequence: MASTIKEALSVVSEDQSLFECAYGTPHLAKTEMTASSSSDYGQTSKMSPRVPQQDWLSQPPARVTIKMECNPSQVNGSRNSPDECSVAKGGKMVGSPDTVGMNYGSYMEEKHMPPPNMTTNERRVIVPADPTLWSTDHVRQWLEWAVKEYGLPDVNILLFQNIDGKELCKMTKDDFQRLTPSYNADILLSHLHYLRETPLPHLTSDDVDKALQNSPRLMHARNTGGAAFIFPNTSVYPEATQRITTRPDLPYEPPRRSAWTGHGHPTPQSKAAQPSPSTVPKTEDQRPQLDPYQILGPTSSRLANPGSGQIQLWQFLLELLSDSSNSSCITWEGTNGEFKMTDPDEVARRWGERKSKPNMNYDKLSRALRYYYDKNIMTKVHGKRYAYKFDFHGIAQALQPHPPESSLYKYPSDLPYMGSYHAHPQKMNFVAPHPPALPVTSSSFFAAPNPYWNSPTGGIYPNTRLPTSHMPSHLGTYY
# Outline: as §1
# [3] = target: ELF1 (Homo sapiens, UniProt P32519 1-619)
# Sequence of ELF1 (P32519 whole entry): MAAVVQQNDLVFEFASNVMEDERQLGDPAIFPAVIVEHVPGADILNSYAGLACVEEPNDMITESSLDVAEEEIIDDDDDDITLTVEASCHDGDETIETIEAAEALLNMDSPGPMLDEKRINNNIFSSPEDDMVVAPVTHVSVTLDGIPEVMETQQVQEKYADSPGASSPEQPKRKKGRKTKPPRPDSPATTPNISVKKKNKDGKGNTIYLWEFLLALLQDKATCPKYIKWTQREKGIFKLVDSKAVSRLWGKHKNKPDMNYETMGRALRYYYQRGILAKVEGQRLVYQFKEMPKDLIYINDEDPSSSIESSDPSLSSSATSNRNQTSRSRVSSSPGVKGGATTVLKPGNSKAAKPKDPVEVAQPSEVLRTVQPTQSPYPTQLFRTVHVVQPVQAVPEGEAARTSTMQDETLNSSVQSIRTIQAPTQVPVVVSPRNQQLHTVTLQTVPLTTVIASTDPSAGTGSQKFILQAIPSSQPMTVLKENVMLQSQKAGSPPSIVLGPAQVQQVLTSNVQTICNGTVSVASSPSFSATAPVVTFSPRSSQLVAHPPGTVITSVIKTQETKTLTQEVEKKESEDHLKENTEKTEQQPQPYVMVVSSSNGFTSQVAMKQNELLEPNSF
# Outline: as §1
# [4] = target: SPIB (Homo sapiens, UniProt Q01892 1-262)
# Sequence of SPIB (Q01892 whole entry): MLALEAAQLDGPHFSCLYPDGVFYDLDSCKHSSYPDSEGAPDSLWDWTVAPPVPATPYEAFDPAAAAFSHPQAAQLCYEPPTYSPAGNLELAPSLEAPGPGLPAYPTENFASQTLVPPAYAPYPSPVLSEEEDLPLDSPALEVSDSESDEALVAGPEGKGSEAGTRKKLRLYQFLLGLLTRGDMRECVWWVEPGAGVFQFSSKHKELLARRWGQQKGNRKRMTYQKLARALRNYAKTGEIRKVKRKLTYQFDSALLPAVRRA
# Outline: as §1
# [5] = target: T3, FEV (Homo sapiens, UniProt Q99581 1-238)
# T3 sequence: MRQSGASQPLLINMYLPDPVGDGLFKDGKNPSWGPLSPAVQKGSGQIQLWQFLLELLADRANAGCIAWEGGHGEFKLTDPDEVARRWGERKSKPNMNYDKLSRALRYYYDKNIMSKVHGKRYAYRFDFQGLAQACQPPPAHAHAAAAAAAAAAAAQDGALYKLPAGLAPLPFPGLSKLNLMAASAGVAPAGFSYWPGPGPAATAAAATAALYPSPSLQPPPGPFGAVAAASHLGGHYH
# Outline: as §1
# [6] = target: T4, SPIC (Homo sapiens, UniProt Q8N5J4 1-248)
# T4 sequence: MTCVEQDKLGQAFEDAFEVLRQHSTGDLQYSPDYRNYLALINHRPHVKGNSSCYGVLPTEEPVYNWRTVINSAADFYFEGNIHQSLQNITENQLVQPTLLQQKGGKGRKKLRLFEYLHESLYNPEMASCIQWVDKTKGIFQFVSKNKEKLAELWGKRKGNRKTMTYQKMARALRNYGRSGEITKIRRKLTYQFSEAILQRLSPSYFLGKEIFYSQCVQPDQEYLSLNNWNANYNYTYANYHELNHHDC
# Outline: as §1
# [7] = target: ELF4 (Homo sapiens, UniProt Q99607 1-663)
# Sequence of ELF4 (Q99607 whole entry): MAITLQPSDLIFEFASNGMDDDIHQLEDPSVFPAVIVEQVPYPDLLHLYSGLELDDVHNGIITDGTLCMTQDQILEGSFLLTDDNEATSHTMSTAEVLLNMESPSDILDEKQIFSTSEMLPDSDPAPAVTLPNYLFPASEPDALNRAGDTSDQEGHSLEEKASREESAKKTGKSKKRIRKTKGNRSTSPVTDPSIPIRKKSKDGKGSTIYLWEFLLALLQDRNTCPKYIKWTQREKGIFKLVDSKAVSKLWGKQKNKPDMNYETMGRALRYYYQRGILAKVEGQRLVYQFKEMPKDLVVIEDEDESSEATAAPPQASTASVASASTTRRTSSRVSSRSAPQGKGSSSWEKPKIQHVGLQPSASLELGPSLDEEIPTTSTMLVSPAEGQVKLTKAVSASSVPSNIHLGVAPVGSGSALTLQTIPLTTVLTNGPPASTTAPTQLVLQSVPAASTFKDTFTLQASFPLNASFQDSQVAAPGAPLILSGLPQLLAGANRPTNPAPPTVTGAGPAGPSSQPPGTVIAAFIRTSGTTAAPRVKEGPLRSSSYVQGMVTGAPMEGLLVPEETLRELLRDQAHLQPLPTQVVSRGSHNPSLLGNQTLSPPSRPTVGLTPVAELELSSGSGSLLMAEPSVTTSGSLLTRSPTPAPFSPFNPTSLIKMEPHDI
# Outline: as §1
# [8] = target: T5, ETV2 (Homo sapiens, UniProt O00321 1-342)
# T5 sequence: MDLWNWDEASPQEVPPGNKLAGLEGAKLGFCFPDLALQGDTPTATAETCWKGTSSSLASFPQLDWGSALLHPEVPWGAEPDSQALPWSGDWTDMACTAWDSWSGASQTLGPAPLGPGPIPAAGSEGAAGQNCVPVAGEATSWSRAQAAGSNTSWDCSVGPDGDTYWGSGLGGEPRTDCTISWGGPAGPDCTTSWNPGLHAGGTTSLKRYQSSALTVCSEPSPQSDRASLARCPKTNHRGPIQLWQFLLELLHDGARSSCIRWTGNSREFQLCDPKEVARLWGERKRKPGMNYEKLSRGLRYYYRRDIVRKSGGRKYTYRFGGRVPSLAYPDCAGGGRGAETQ
# Outline: as §1
# [9] = target: CRX (Homo sapiens, UniProt O43186 1-299)
# Sequence of CRX (O43186 whole entry): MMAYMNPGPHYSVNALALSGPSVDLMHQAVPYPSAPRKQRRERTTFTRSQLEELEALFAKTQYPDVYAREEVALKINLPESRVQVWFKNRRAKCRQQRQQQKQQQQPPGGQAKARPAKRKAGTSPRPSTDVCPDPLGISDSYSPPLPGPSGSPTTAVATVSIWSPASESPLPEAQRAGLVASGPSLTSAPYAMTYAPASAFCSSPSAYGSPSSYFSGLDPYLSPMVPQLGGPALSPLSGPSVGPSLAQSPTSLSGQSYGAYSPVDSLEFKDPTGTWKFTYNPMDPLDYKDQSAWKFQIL
# Outline: as §1
# [10] = target: T6, ETV3L (Homo sapiens, UniProt Q6ZN32 1-361)
# T6 sequence: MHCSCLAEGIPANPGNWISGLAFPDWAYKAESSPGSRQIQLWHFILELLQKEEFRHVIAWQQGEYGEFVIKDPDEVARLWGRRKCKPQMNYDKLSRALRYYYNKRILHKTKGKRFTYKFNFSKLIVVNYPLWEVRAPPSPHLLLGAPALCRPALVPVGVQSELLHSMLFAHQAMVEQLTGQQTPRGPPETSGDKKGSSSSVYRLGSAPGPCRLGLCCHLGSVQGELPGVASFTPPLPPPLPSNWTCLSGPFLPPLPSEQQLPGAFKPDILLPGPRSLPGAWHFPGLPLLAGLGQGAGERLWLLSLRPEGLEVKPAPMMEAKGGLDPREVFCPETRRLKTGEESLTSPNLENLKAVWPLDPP
# Outline: as §1
# [11] = target: T7, ETV7 (Homo sapiens, UniProt Q9Y603 1-341)
# T7 sequence: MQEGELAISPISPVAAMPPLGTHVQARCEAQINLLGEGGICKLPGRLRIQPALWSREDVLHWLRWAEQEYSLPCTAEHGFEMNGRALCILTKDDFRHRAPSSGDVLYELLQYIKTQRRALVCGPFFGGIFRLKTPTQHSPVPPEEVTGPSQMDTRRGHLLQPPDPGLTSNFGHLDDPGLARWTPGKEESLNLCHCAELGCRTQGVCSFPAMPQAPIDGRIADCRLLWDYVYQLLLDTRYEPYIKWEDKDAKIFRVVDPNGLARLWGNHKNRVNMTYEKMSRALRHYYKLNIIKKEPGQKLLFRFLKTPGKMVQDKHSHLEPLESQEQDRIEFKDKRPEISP
# Outline: as §1
# [12] = target: T8, ETV3 (Homo sapiens, UniProt P41162-2 1-143)
# T8 sequence: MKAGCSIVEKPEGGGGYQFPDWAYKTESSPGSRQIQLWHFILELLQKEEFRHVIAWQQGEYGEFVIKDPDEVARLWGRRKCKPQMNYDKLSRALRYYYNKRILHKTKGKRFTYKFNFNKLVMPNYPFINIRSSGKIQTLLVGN
# Outline: as §1
sequence,measurement,setting,value
TAGGCA,binding signal,[1],"1.03 fold enrichment (6-mer frequency, TF over GST control)"
same,binding signal,[2],"1.06 fold enrichment (6-mer frequency, TF over GST control)"
same,binding signal,[3],"1.02 fold enrichment (6-mer frequency, TF over GST control)"
same,binding signal,[4],"1.02 fold enrichment (6-mer frequency, TF over GST control)"
same,binding signal,[5],"1.05 fold enrichment (6-mer frequency, TF over GST control)"
same,binding signal,[6],"1.11 fold enrichment (6-mer frequency, TF over GST control)"
same,binding signal,[7],"1.01 fold enrichment (6-mer frequency, TF over GST control)"
same,binding signal,[8],"1.19 fold enrichment (6-mer frequency, TF over GST control)"
same,binding signal,[9],"1.08 fold enrichment (6-mer frequency, TF over GST control)"
same,binding signal,[10],"1.02 fold enrichment (6-mer frequency, TF over GST control)"
same,binding signal,[11],"1.06 fold enrichment (6-mer frequency, TF over GST control)"
same,binding signal,[12],"1.01 fold enrichment (6-mer frequency, TF over GST control)"
